Screens from PubChem.
An excerpt weighted towards active compounds, which were near 19% of everything screened.
HT1080-NT tox = kills 2HG-producing HT-1080-NT fibrosarcoma cells. HT-1080-NT fibrosarcoma viability, CellTiter-Glo ATP luminescence, 48 h. Potency, µM (top dose mostly 46.1 µM), for inactives: at the top dose activity, negative = less viability, most hits filed as cytotoxic. actives 1.6% (n = 360,000). AID 686970;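 further: NT is the 2HG producing partner of a matched IDH1 knockdown line; potency means the concentration at half of the fitted maximal effect; 0% = DMSO-treated cells and -100% = media-only wells without cells; nearly all actives have a fitted effect of over 55% in size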
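750 cells/well, RPMI + 5% FBS; 2 h settle, compound pin-transfer, 48 h at 37 degrees C. CellTiter-Glo 10 min RT, luminescence. Normalized to DMSO and media-only wells.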
TDP1 cell noCPT = qHTS for Inhibitors of human tyrosyl-DNA phosphodiesterase 1 (TDP1): qHTS in cells in absence of CPT. DT40 Tdp1-/- hTDP1 cells, no CPT, ATP luminescence, 48 h. Potency, µM (series often up to 46.2 µM), for the others: top-dose activity change, negative = growth inhibition, actives largely listed as inhibitors. actives 15% (n = 420,000). AID 686978, 2013; further: potency means the concentration at half of the fitted maximal effect; nearly all actives have a fitted effect of over 55% in size
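Readout: luminescence from CellTiter-Glo after 30 min in the dark at RT. Cells: DT40 Tdp1-/- with stable hTDP1, 400/well. Exposure: compounds alone, ≥48 hr, 37 °C.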
HT1080 IDH1KD tx = HT-1080 IDH1 knockdown cell toxicity (counter line) | AID 686971 | Potency, µM (top dose mostly 46.1 µM), for the others: at the highest dose activity, negative = toxicity, hits mostly cytotoxic | actives 2% (n = 360,000) | HT-1080 IDH1 knockdown viability, ATP luminescence, 48 h;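 further: potency means the concentration at half of the fitted maximal effect; 0% = DMSO wells and -100% = cell-free medium wells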
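CellTiter-Glo luminescence after 48 h compound exposure at 37 degrees C of IDH1-knockdown HT-1080 cells in 5% FBS RPMI. %Activity scaled between DMSO wells and cell-free media wells, with curves fitted and assigned curve classes.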
IL1B secr inh = inflammasome signaling inhibition, IL-1 beta readout | THP-1 LPS/ATP IL-1B secretion, AlphaLISA, 16 h; hits give low values | activity change, % at 57.5 µM | actives 4.7% (n = 360,000); in the data active means activity change below about -50%; inconclusive means mostly about -30% to -49%
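Secreted IL-1B measured by AlphaLISA bead assay after 16 h compound exposure of THP-1 cells; compounds (final up to 57.5 uM) added 1 h before LPS (250 ng/mL) and ATP (1.25 mM) stimulation; lower signal means less secretion.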
ELG1 DNA repair = inhibitors of ELG1-dependent DNA repair in HEK293T cells; HEK293T ELG1-luciferase reporter, luminescence, 16 h; DNA damage induced by 5-fluorouridine; Potency, µM (series often up to 46.1 µM), without a hit: top-dose activity change, negative = inhibition, hits mostly inhibitors; actives 2.3% (n = 330,000); further: potency means the concentration at half of the fitted maximal effect; nearly all actives have a fitted effect of over 55% in size
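Cells (2,000 per well) received 5-fluorouridine plus test compound or DMSO and were incubated 16 hr at 37 °C, 5% CO2. Luciferase activity was read by luminescence 30 min after ONE-Glo addition; signal suppression marked inhibition of damage-induced ELG1 function.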
TDP1 cell CPT = DT40-hTDP1 cell growth loss with CPT; chicken DT40 Tdp1-/-;hTDP1 cells + 20 nM CPT, ATP luminescence, 48 h; Potency, µM (series often up to 46.2 µM), inactives show at the highest dose activity change, negative = growth inhibition, most hits filed as inhibitors; actives 12% (n = 420,000); further: potency means the concentration at half of the fitted maximal effect; nearly all actives have a fitted effect of over 55% in size
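Cell growth measured by CellTiter-Glo luminescence after a minimum 48 h, 37 C compound exposure with 20 nM CPT in Tdp1-knockout DT40 cells stably expressing hTDP1, seeded 400/well; qHTS titration format.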
An asterisk follows results filed as active; ? = inconclusive; / = not tested or not shown; [ ] = another dose, or the depositor's remark. Unless noted, the call rests on the fitted dose curve; in most records, active means well fitted curve in the direction sought with a large enough effect; inconclusive means small, poorly fitted or top-dose-only effect, or another doubt; inactive means no such curve, though single readings can be large; an effect the other way counts as inactive or inconclusive. Unless noted, on the % scale 0 is the no-effect control and ±100 the full control effect.

SMILES	HT1080-NT tox	TDP1 cell noCPT	HT1080 IDH1KD tx	IL1B secr inh	ELG1 DNA repair	TDP1 cell CPT
Cc1cc(C)c(S(=O)(=O)Nc2ccc3c4c(cccc24)CC3)c(C)c1	?	3.7µM*	1µM*	10	?	-101%
Cc1ccc(OCCOc2ccc(Cl)cc2Cl)c([N+](=O)[O-])n1	0%	16µM*	-3%	-26	?	?
COc1cccc2cc(C(=O)C3=C(O)C(=O)N(CCN4CCOCC4)C3c3cccc(Cl)c3)oc12 (centres undefined)	-19%	-23%	-11%	-6	-5%	?
O=C(Nc1ccc(N2CCOCC2)cc1)c1csc([C@H]2C[C@H](O)[C@@H](CO)O2)n1	17%	-13%	8%	-10	/	-25%
COc1cc2c(-c3ccc(C)cc3)nc3c(c(C)nn3-c3ccccc3)c2cc1OC	/	2%	/	/	/	1%
Cc1ccc(C(=O)OCC(=O)Nc2nc(-c3ccccc3)cs2)cc1NC(=O)c1ccco1	3%	?	-10%	-80*	?	?
Cc1ccc(C)c(NC(=O)CSc2n[nH]c(-c3ccncc3)n2)c1	12%	-20%	13%	0	6%	-7%
C/C(=N\NC(=O)C(C)Sc1ccccc1)c1ccc([N+](=O)[O-])cc1 (centres undefined)	0%	4.1µM*	-16%	41	-7%	?
COc1ccc(C(=O)/C=C/c2ccccc2F)c(OC(=O)c2ccc([N+](=O)[O-])cc2)c1	-5%	13µM*	-29%	-101*	?	23µM*
O=C(Nc1ncc([N+](=O)[O-])s1)c1ccc2c(c1)OCO2	15µM*	18µM*	16µM*	-12	?	?
[O-][n+]1c2ccccc2[n+]([O-])c2cc(O)ccc21	-18%	13µM*	-20%	0	-18%	9.2µM*
Cc1ccc(OCc2ccc(-c3nc(C#N)c(N4CCC(C)CC4)o3)o2)cc1	/	21µM*	/	/	/	?
O=C(CC(c1ccccc1)c1ccccc1)Nc1ccc(Cl)cn1	?	18µM*	15µM*	6	12µM*	?
CCOC(=O)C1(C)CCCN1C(=O)c1ccc(C(=O)OC)cc1 (centres undefined)	20%	-27%	17%	17	/	-16%
Cc1ccc(CN(C)C(=O)c2ccccc2NC(=O)c2ccccc2)o1	2%	-9%	2%	0	-5%	?
COc1ccc(C23CC4CC(CC(C(=O)O)(C4)C2)C3)c(F)c1	-1%	2%	1%	8	0%	-7%
Cc1cc(Cl)ccc1OCCCC(=O)OCC(N)=O	-9%	1%	6%	-7	-7%	-2%
CCNC(=O)C1(C)CCCN(CCOc2ccc(OC)cc2)C1 (centres undefined)	19%	-16%	1%	-10	/	-2%
C#CCN1C(=O)C(O)(CC(=O)/C=C/C=C/c2ccccc2)c2ccccc21 (centres undefined)	5%	23µM*	8%	-29	8%	?
COc1ccc(-c2cc(C)no2)cc1S(=O)(=O)Nc1ccccc1	?	9.2µM*	16µM*	-12	?	26µM*
COc1ccc(NC(=O)/C(Cl)=C(/Cl)S(=O)(=O)Cc2ccc(C)cc2)cn1	23µM*	0.82µM*	8.2µM*	-119*	?	0.52µM*
Cc1cccc(C(=O)NNC2=C(C(=O)C(F)(F)F)CCC2)c1O	21µM*	13µM*	21µM*	97	21µM*	6.5µM*
CCOc1ccccc1Nc1nc(-c2ccc(C)cc2)c(CC(=O)O)s1	/	-14%	/	/	/	?
COc1cccc2[nH]c(C(=O)NCc3ccccc3)cc12	-16%	-22%	2%	-22	21µM*	-6%
